Screening results (PubChem)
RMI FANCM FP: blocks RMI1/RMI2 complex binding to FANCM MM2 peptide. hit rate 0.58% among 70,000. FP signal (polarization) at 33 µM. Fluorescence polarization, RMI core complex with F-MM2 peptide; hits give low values; in the data active = FP signal below about 40
Numbers stand for hits; . = inactive; ! = repeats disagree. Many of the other results were omitted from the sample, so hits are more common in it than they were.

SMILES | RMI FANCM FP
NC1=NC(=O)C(c2ccccc2)O1 (centres undefined) | 17
CC(N)Cc1ccc(O)cc1 (centres undefined) | .
S=P(c1ccccc1)(c1ccccc1)c1ccccn1 | .
Cc1nc2ccc(Br)cc2c(=O)n1-c1ccc(Cl)c(Cl)c1 | .
COc1ccc2c(c1)[nH]c1c(C)nccc12 | .
O=C(O)c1cc2cc(Br)ccc2o1 | .
N[C@@H](CCl)C(=O)O | .
Cc1ccc(Cl)c2sc(N3CCNCC3)nc12 | .
Cc1csc(CN2CCN(C(=O)COc3ccc(Cl)cc3)CC2)n1 | .
CC(C)=CCCC1(C)C=Cc2c(O)c3c(c(CC=C(C)C)c2O1)OC12C(=CC4CC1C(C)(C)OC2(C/C=C(/C)C(=O)O)C4O)C3=O (centres undefined) | .
C[C@H](Cc1ccc2c(c1)OC(C(=O)O)(C(=O)O)O2)NC[C@H](O)c1cccc(Cl)c1 | .
Cc1csc(CN2CCN(C(=O)COc3ccc(F)cc3)CC2)n1 | .
COc1ccc2c3c([nH]c2c1)C(C)=NCC3 | 35!
O=C(Nc1ccccc1C(F)(F)F)c1cccn(Cc2ccccc2F)c1=O | .
Cc1ccc(Cn2c(C=O)nc3ccccc32)cc1 | .
O=C1c2ccccc2C(=O)c2ccccc21 | .
NS(=O)(=O)c1ccc(NC(=O)c2ccc(S(=O)(=O)N(CCCl)CCCl)cc2)cc1 | .
C/C(=N/O)c1cn(C)c2ccccc12 | .
NCCc1cc(O)c(O)cc1O | .
CC1=NCCc2c1[nH]c1cc(O)ccc21 | .
CN1C2CCC1CC(=NOC(=O)c1ccc([N+](=O)[O-])cc1)C2 | .
CC(Cc1ccc(O)cc1)NCC(O)c1cc(O)cc(O)c1 (centres undefined) | -13!
O=C1C=CC(=O)c2c(O)cccc21 | -18
O=C/C=C/c1ccco1 | .
NC(Cc1cc(O)c(O)cc1O)C(=O)O (centres undefined) | -4
COc1ccc([Se][Se]c2ccc(OC)cc2[N+](=O)[O-])c([N+](=O)[O-])c1 | .
NCCC(O)C(=O)N[C@@H]1C[C@H](N)[C@@H](OC2O[C@H](CN)[C@@H](O)[C@H](O)[C@H]2N)[C@H](OC2O[C@H](CO)C(O)[C@H]2O)[C@H]1O (some centres undefined) | .
COc1c(CC=C(C)C)c2c(c3oc(=O)c(-c4ccc(O)cc4)c(O)c13)C=CC(C)(C)O2 | 13
COc1ccc(CC(=O)N2CCN(C(c3ccccc3)c3ccccc3)CC2)cc1OC | .
CC(C)=CCCC1(C)C=Cc2c(O)c3c(c(CC=C(C)C)c2O1)OC12C(=CC4CC1C(C)(C)OC2(C/C=C(/C)C(=O)O)C4=O)C3=O (centres undefined) | .
